Experimental data as given in PubChem BioAssay (NCATS).
Inconclusive results are not listed. A call without a number means that no potency is given here. Calls of active or inactive are those of the source. Unless noted, the call rests on the fitted dose curve.

Experiments:
[1] = qHTS for Inhibitors of the Functional Ribonucleoprotein Complex (vRNP) of Lassa (LASV) Arenavirus: LASV Primary Screen - GLuc reporter signal (AID 1347082; calls by dose curve; tested in HEK293 reporter line; further: nearly all actives have a fitted effect of over 60% in size)
[2] = qHTS for Inhibitors of the Functional Ribonucleoprotein Complex (vRNP) of Lassa (LASV) Arenavirus: Viability assay - alamar blue signal for LASV Primary Screen (AID 1347083; calls by dose curve; tested in HEK293 reporter line; further: nearly all actives have a fitted effect of over 80% in size)
[3] = qHTS for Inhibitors of the Functional Ribonucleoprotein Complex (vRNP) of Lymphocytic Choriomeningitis Arenaviruses (LCMV): Viability assay - alamar blue signal for LCMV Primary Screen (AID 1347085; calls by dose curve; tested in HEK293 reporter line; further: nearly all actives have a fitted effect of over 80% in size)
[4] = biological target: Nucleoprotein (Lymphocytic choriomeningitis virus (strain Armstrong)) (UniProt P09992); assay: qHTS for Inhibitors of the Functional Ribonucleoprotein Complex (vRNP) of Lymphocytic Choriomeningitis Arenaviruses (LCMV): LCMV Primary Screen - GLuc reporter signal (AID 1347086); further: nearly all actives have a fitted effect of over 70% in size
Potency means the concentration at half of the fitted maximal effect.

Nucleoprotein (Lymphocytic choriomeningitis virus (strain Armstrong)), sequence (P09992 whole entry, looked up): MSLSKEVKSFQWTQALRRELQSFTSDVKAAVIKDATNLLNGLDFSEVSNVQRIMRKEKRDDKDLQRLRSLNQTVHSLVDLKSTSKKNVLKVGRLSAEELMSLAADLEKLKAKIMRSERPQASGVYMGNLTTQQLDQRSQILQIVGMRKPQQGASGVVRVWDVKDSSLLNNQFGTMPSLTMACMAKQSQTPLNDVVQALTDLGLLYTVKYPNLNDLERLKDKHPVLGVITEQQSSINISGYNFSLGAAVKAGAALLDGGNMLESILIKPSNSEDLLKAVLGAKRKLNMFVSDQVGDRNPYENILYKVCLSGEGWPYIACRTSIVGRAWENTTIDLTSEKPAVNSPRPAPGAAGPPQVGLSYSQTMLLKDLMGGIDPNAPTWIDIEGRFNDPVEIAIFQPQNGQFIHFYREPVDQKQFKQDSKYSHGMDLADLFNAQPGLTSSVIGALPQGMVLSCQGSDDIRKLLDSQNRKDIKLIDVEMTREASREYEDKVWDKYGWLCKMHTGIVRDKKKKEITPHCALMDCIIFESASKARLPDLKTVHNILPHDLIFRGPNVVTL

Structure (SMILES) | Potency [1] | Potency [2] | Potency [3] | Potency [4]
CCCCCCCCCCCC(=O)OCC | inactive | inactive | inactive | inactive
COc1cc(C)c(C(=O)Oc2cc(C)c(C(=O)O)c(O)c2C)c(O)c1C | inactive | inactive | inactive | inactive
Cc1cc(CS(=O)(=O)c2ccccc2)cc(OCc2ccc(CN3CCC[C@H]3CO)cc2)c1 | inactive | inactive | inactive | inactive
O=C1C=C(O)c2cccc(O)c2C1=O | inactive | inactive | inactive | inactive
CC1=C(C(=O)O)N2C(=O)C(NC(=O)CCCC(=O)O)C2SC1 (stereo not given) | inactive | inactive | inactive | inactive
CC1(C)CCC[C@@](C)([C@H]2CC[C@]3(C)[C@@H]2[C@H](O)C[C@@H]2[C@@]4(C)CC[C@H](O)C(C)(C)[C@@H]4CC[C@]23C)O1 | inactive | inactive | inactive | inactive
C[C@H]1CC[C@@H]2[C@@H](C)[C@H]3C(C[C@H]4C5CC[C@H]6C[C@@H](O)CC[C@]6(C)C5CC[C@]34C)N2C1 (stereo not given in full) | inactive | inactive | inactive | inactive
O=c1ccc2ccc(O[C@@H]3O[C@H](CO[C@@H]4OC[C@](O)(CO)[C@H]4O)[C@@H](O)[C@H](O)[C@H]3O)cc2o1 | inactive | inactive | inactive | inactive
CS(C)(=O)=O | inactive | inactive | inactive | inactive
C=C(C)C(COc1c2occc2cc2ccc(=O)oc12)OC(C)(C)C(O)COc1c2occc2cc2ccc(=O)oc12 (stereo not given) | inactive | inactive | inactive | inactive
CCCCCCCCOC(C)=O | inactive | inactive | inactive | inactive
CC(=O)CCC1=C(C)CCCC1(C)C | inactive | inactive | inactive | inactive
COC1=CC(=O)CC(C)C12Oc1cc(OC)cc(OC)c1C2=O (stereo not given) | inactive | inactive | inactive | inactive
O=C(/C=C/c1ccc(O)cc1)OCc1occc(=O)c1O[C@@H]1OC(CO)[C@@H](O)[C@H](O)[C@@H]1O (stereo not given in full) | inactive | inactive | inactive | inactive
O=C1NC(=S)NC1=Cc1ccc(O)cc1 | inactive | inactive | inactive | inactive
CCCC/C=C/CCCCO | inactive | inactive | inactive | inactive
C[C@@H]1O[C@@H](O[C@H]2[C@H](O)[C@@H](O)[C@H](Oc3c(-c4ccc(O)cc4)oc4cc(O)cc(O)c4c3=O)O[C@@H]2CO)[C@H](O)[C@H](O)[C@H]1O | inactive | inactive | inactive | inactive
COc1cc(C(=O)O[C@H]2C/C(C)=C/CC/C(C)=C/[C@@H](O)C2C(C)C)ccc1O (stereo not given in full) | inactive | inactive | inactive | inactive
C/C(=C\C(=O)O)CC(=O)O | inactive | inactive | inactive | inactive
c1ccc2nc(-c3ccc4c(c3)OCO4)ccc2c1 | inactive | inactive | inactive | inactive

Structure (SMILES) | Potency [1] | Potency [2] | Potency [3] | Potency [4]
COc1cc2c(c(OC)c1OC)-c1c(cc3c(c1OC)OCO3)CC(C)C(C)C2 (stereo not given) | inactive | inactive | inactive | inactive
COc1ccc2[nH]c3c(c2c1)CCn1c-3nc2ccccc2c1=O | inactive | inactive | inactive | inactive
NC[C@@H]1O[C@@H](O[C@H]2[C@@H](O)[C@H](O[C@@H]3[C@@H](O)[C@@H](N)C[C@H](N)[C@H]3O[C@H]3O[C@H](CN)[C@@H](O)[C@@H](O)[C@H]3N)O[C@H]2CO)[C@H](N)[C@@H](O)[C@@H]1O | inactive | inactive | inactive | inactive
CC(C)=CCCC(C)CC(=O)O (stereo not given) | inactive | inactive | inactive | inactive
O=c1c(O)c(-c2ccccc2O)oc2cc(O)cc(O)c12 | inactive | inactive | inactive | inactive
COC(=O)c1cc(=O)cc(C(=O)OC)o1 | inactive | inactive | inactive | inactive
CC(O)C(C)O (stereo not given) | inactive | inactive | inactive | inactive
CCc1cnn2c(NCc3ccc[n+]([O-])c3)cc(N3CCCC[C@@H]3CCO)nc12 | 109 nM (active) | 38.5 nM (active) | 38.5 nM (active) | 48.5 nM (active)
NC1(C(=O)N[C@@H](CCO)c2ccc(Cl)cc2)CCN(c2ncnc3[nH]ccc23)CC1 | 968 nM (active) | 385 nM (active) | 611 nM (active) | 1720 nM (active)
CC(=O)NCC(=O)N1[C@H]2CC[C@H]1c1cc(Nc3ncc(C(F)(F)F)c(NC4CCC4)n3)ccc12 | inactive | 3430 nM (active) | 9680 nM (active) | inactive
COc1cc(OC)c2c(c1)C(=O)OC2 | inactive | inactive | inactive | inactive
CN(C)c1nc(Cc2ccc(NC(=O)c3ccc4ccccc4c3)cc2)nc(Cl)c1CC(=O)O | inactive | inactive | inactive | inactive
CC(C)CCO | inactive | inactive | inactive | inactive
CCCCN | inactive | inactive | inactive | inactive
CC(=O)c1c(O)cccc1O | inactive | inactive | inactive | inactive
C/C=C(/C)C(=O)OC1Cc2c(ccc3ccc(=O)oc23)OC1(C)C (stereo not given) | inactive | inactive | inactive | inactive
CCCCCCCCCCCCCCCCCC(=O)NCC(COP(=O)([O-])OCC[N+](C)(C)C)OCC (stereo not given) | inactive | inactive | inactive | inactive
COc1cc2c(OC(C)=O)c3c(c(-c4ccc5c(c4)OCO5)c2cc1OC)C(=O)OC3 | inactive | inactive | inactive | inactive
COc1cc(CCc2ccccc2)c(C(=O)O)c(O)c1C/C=C(/C)CCC=C(C)C | inactive | inactive | inactive | inactive
CCN1C[C@]2(COC)CC[C@H](O)[C@@]34C5C[C@@H]6[C@@H](OC)C[C@@](O)(C5[C@H]6O)[C@](O)([C@@H](OC)C23)[C@@H]14 (stereo not given in full) | inactive | inactive | inactive | inactive

Structure (SMILES) | Potency [1] | Potency [2] | Potency [3] | Potency [4]
COC(=O)Nc1ccc(C)c(NC(=O)OC)c1 | inactive | inactive | inactive | inactive
C=CC(=O)CCCCC | inactive | inactive | inactive | inactive
O=c1c2c(O)cc(O)cc2oc2c(O)ccc(O[C@H]3O[C@@H](CO)[C@H](O)[C@@H](O)[C@@H]3O)c12 | inactive | inactive | inactive | inactive
CC(C)CCOC(=O)CC(C)C | inactive | inactive | inactive | inactive
COC(=O)CC(C)CCC=C(C)C (stereo not given) | inactive | inactive | inactive | inactive
COc1cc(C2OCC3C(c4ccc(OC5OC(CO)C(O)C(O)C5O)c(OC)c4)OCC23)ccc1O (stereo not given) | inactive | inactive | inactive | inactive
COc1cc2oc(=O)ccc2c(OC)c1CC(O)C(C)(C)O (stereo not given) | inactive | inactive | inactive | inactive
CC1=CC2OC3CC4OC(=O)C=CC=CC(C(C)O)OCC(O)C5(C)OC5C(=O)OCC2(CC1O)C4(C)C31CO1 (stereo not given) | inactive | inactive | inactive | inactive
CCCCCCCCCCCCCCCCCCCCCCCCCCCCCC | inactive | inactive | inactive | inactive
CC(C)=CCOc1ccc2ccc(=O)oc2c1 | inactive | inactive | inactive | inactive
O=C1NC(=O)C(Cc2ccc(O)cc2)N1 (stereo not given) | inactive | inactive | inactive | inactive
CC(=O)Nc1ccccc1O | inactive | inactive | inactive | inactive
Cn1c(N2CCCCS2(=O)=O)nc(C(=O)NCc2ccc(F)cc2)c(O)c1=O | inactive | inactive | inactive | inactive
COC(=O)[C@@]1(C)CC[C@]2(C)CC[C@@]3(C)C(=CC(=O)C4[C@@]5(C)CC[C@H](O)C(C)(C)[C@@H]5CC[C@]43C)[C@H]2C1 (stereo not given in full) | inactive | inactive | inactive | inactive
CC(C)c1onc(-c2c(Cl)cccc2Cl)c1COc1ccc(C=Cc2cccc(C(=O)O)c2)c(Cl)c1 | inactive | inactive | inactive | inactive
OC[C@H]1O[C@@H]2O[C@H]3[C@H](O)[C@@H](O)[C@@H](O[C@H]4[C@H](O)[C@@H](O)[C@@H](O[C@H]5[C@H](O)[C@@H](O)[C@@H](O[C@H]6[C@H](O)[C@@H](O)[C@@H](O[C@H]7[C@H](O)[C@@H](O)[C@@H](O[C@H]8[C@H](O)[C@@H](O)[C@@H](O[C@H]9[C@H](O)[C@@H](O)[C@@H](O[C@H]1[C@H](O)[C@H]2O)O[C@@H]9CO)O[C@@H]8CO)O[C@@H]7CO)O[C@@H]6CO)O[C@@H]5CO)O[C@@H]4CO)O[C@@H]3CO | inactive | inactive | inactive | inactive
OCCN1C[C@H](O)[C@@H](O)[C@H](O)[C@@H]1CO | inactive | inactive | inactive | inactive
N[C@@H](CCCCNC(=O)CCCC[C@@H]1SC[C@H]2NC(=O)N[C@H]12)C(=O)O | inactive | inactive | inactive | inactive
CCCCCCCCCCCCCCCC(=O)NCCc1c[nH]c2ccccc12 | inactive | inactive | inactive | inactive
NC1C(O)OC(CO)[C@@H](O)[C@@H]1O[C@H]1O[C@@H](C(=O)O)C(O)C(O)C1O (stereo not given in full) | inactive | inactive | inactive | inactive
